Source: PubChem BioAssay
This is a sample that favours compounds with a hit; in the whole collection about 11% have one here.
Pf growth 96h: inhibits malaria parasite growth, 96 h | P. falciparum luciferase reporter growth, 96 h | Potency, µM (highest dose often 28.7 µM), without a hit: at the highest dose activity change, negative = inhibition, most hits filed as inhibitors | 6.9% of 320,000 active | AID 504834; further: on the % scale 0 is the no-effect control and ±100 the full control effect
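Parasite growth measured via integrated firefly luciferase reporter in P. falciparum. Infected erythrocytes at 2% hematocrit, 0.05% parasitemia final were treated 96 hours at 37 C under 5% CO2, and luminescence was read.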
AMA1-RON2 inh: disrupts binding of P. falciparum AMA1 to RON2 | AID 720542 | Potency, µM (doses to about 58.2 µM), for inactives: at the highest dose activity change, negative = inhibition, most hits filed as inhibitors | AlphaScreen AMA1-biotinylated RON2 peptide binding | 0.2% of 360,000 active;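 further: 0% = vehicle wells and -100% = peptide control; nearly all actives have a fitted effect of over 45% in size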
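AMA1 (3D7) with his tag at 25 nM final met compounds first, then biotinylated RON2 peptide at 25 nM; detection used donor plus acceptor beads, 10 µg/mL apiece, read by AlphaScreen after 30 min at room temperature.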
NS1 function inh: inhibitors of influenza NS1 protein function. Potency, µM (top dose mostly 46.1 µM), inactives show at the highest dose activity, positive = more growth. 0.4% of 270,000 active; calls by dose curve; further: actives are rising curves; nearly all actives have a fitted effect of over 50% in size
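S. cerevisiae expressing influenza A NS1, grown in glucose, washed, then diluted 1:100 into pH 6.0 -URA galactose medium with 23 nl compound. Growth recovery read as OD600; NS1-free strain serves as control.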
Pf growth 48h: P. falciparum growth inhibition at 48 hours (one generation) | 5.9% of 310,000 active | P. falciparum luciferase growth in erythrocytes, 48 h | Potency, µM (doses to about 28.7 µM), inactives show top-dose activity change, negative = inhibition, hits mostly inhibitors; further: on the % scale 0 is the no-effect control and ±100 the full control effect
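Erythrocytes infected with P. falciparum carrying an integrated firefly luciferase reporter (2% hematocrit, 0.1% parasitemia final) were exposed to compounds in RPMI 1640 with 0.5% Albumax at 37 C, 5% CO2. Growth inhibition was scored as reduced luminescence.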
Sm TGR inh: blocks Schistosoma mansoni thioredoxin glutathione reductase. 3% of 360,000 active. Q962Y6. Potency, µM (doses to about 114 µM), inactives show at the highest dose activity change, negative = inhibition, most hits filed as inhibitors. purified TGR, DTNB reduction, TNB absorbance 405 nm; further: on the % scale 0 is the no-effect control and ±100 the full control effect; nearly all actives have a fitted effect of over 60% in size
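Kinetic colorimetric format: TGR-catalysed, NADPH-driven DTNB reduction monitored via TNB absorbance. Enzyme dispensed at 20 nM; compound exposure 15 min at room temperature before reaction start.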
Starred values were filed as active, the others as inactive; i = inactive; ? = inconclusive; / = no result given; [ ] = dose if it differs, or a comment. Unless noted, the call rests on the fitted dose curve; in most records, active means well fitted curve in the direction sought with a large enough effect; inconclusive means small, poorly fitted or top-dose-only effect, or another doubt; inactive means no such curve, though single readings can be large; an effect the other way counts as inactive or inconclusive. Potency means the concentration at half of the fitted maximal effect.

SMILES | Pf growth 96h | AMA1-RON2 inh | NS1 function inh | Pf growth 48h | Sm TGR inh
COc1ccc(CS(=O)(=O)CC(C)(O)c2ccc(Cl)cc2)cc1 (stereo not given) | 12.5% | 0.0% | -5.7% | 12.7% | 8.4%
CCc1cccc(NC(=O)CCNS(=O)(=O)c2ccc3c(c2)CCN3C(C)=O)c1 | / | / | / | / | -4.4%
COc1ccc(C(=O)NCc2nnc(SCC(=O)N3CCCCC3)o2)cc1OC | 3.29µM* | 0.0% | -2.1% | / | 0.8%
Cc1ccccc1C(=O)N1CCC[C@H]1C(=O)N1CCC[C@H]1C(=O)NCc1ccccn1 | / | 4.2% | / | / | /
CCOc1ccc(OCC)c(NC(=O)CN2CCN(c3cccc(C)c3)C(C)C2)c1 (stereo not given) | ? | -9.4% | -40.9% | 13.1µM* | 15.1%
COc1ccc(-c2cc(C(F)F)n3ncc(C(=O)N4CCN(C(=O)c5ccco5)CC4)c3n2)cc1 | ? | 7.8% | -9.8% | ? | 28.2µM*
CCc1ccc(NC(=O)c2sc3nc(C)c(Cl)c(C)c3c2N)cc1 | / | / | / | / | 3.6%
O=c1c(-c2ccc(Br)cc2)[n+]([O-])c2ccccc2n1OCc1ccccc1 | 9.5% | -0.1% | -2.6% | 11.7% | -5.1%
CCN1CCN(C(c2ccccc2OC)c2nnnn2C2CCCCC2)CC1 (stereo not given) | 14.4% | 4.6% | 1.8% | -22.9% | -33.5%
COc1ccc(CN2CCN(CCSc3ccc(C)cc3)CC2)c(OC)c1OC | 13.4% | ? | 7.8% | 0.7% | -3.1%
O=C1N(Cc2cccc(Cl)c2)C[C@@H]2C[C@@H](c3ccsc3)N3CCC[C@@]123 | 5.2% | -3.7% | 1.0% | 8.28µM* | ?
CCNc1nc(OCCNC(C)=O)nc(N(C)C)n1 | 1.47µM* | -21.9% | ? | 66.1% | 4.7%
CC(=O)N1CCN(C(=O)c2ccc(C(=O)c3ccccc3)cc2)CC1 | 30.3% | 10.3% | -0.2% | 16.8% | 5.7%
CCOC(=O)C1(CC2CC2)CCN(Cc2ccc(O)c(Cl)c2)CC1 | -11.1% | / | / | 4.15µM* | -1.2%
CN1C2C=C3C(C#N)=C(N)C(C#N)(C#N)[C@H](c4c(F)cccc4F)[C@H]3C1CC2 (stereo not given in full) | ? | 3.1% | -3.2% | ? | 3.2%
CC(C)CC(=O)[C@@H](O)Cc1ccc(O)cc1 | / | 3.0% | / | / | /
COC(=O)c1ccc(NC(=S)Nc2ccc3ccccc3c2)cc1 | -10.4% | -10.0% | -1.6% | 12.5% | -32.2%
COc1ccccc1-c1cc(C(=O)NCc2cccs2)no1 | 3.7µM* | -19.9% | -14.7% | 48.4% | 9.0%
O=C(CN1CCN(C(=O)c2ccco2)CC1)Nc1ccc(F)cc1F | ? | 10.9% | 10.2% | -2.1% | -1.1%
OCc1cn(-c2ccccc2)nn1 | 12.7% | 9.0% | / | i | -6.8%
O=C(NC1CCSc2ccccc21)c1cccc(Cl)c1 (stereo not given) | 14.7µM* | -7.6% | 9.5% | ? | 7.94µM*
N#Cc1ccc2c(c1)C[C@]1(CCCCN3C(=O)c4ccccc4C3=O)Oc3c(c(=O)oc4ccc(F)cc34)C2O1 | ? | / | 14.1% | 1.9µM* | 2.9%[22.9 µM]
Cn1c(=O)n(CCc2ccccc2)c(=O)c2c1nc1n2CCN1Cc1ccco1 | 5.22µM* | -12.7% | -72.6% | 8.28µM* | -21.6%
O=C(COc1ccc(Cl)cc1)NCc1nnc(SCC(=O)N2CCCCCC2)o1 | ? | 1.1% | / | -1.7% | 4.6%
CCN1C(=O)C(=C/C=C/c2ccco2)C(=O)N(CC)C1=S | 432.2% | 4.1% | 2.7% | 4.7% | 8.91µM*
SMILES | Pf growth 96h | AMA1-RON2 inh | NS1 function inh | Pf growth 48h | Sm TGR inh
O=C(Nc1cccc(Cl)c1Cl)c1ccccc1OCC(=O)N1CCOCC1 | 10.4% | 1.7% | -18.4% | 0.1% | -1.8%
CC(C)(O)C#Cc1ccc(CN2CCN(Cc3ccsc3)C(CCO)C2)s1 (stereo not given) | 8.28µM* | 21.7% | -5.3% | -4.5% | -1.7%
Cc1c(NS(=O)(=O)c2cc(C(=O)N3CCCC(C)C3)ccc2Cl)c(=O)n(-c2ccccc2)n1C (stereo not given) | / | -8.9% | / | / | /
CC(C)NC(=O)Cn1cnc2c(cnn2-c2ccc(F)cc2)c1=O | 10.8% | 4.8% | 2.9% | -0.7% | -17.7%
Cc1ccc(S(=O)(=O)N2CCC[C@H]2C(=O)OCCN2C(=O)c3ccccc3C2=O)cc1 | 12.2% | 14.7% | / | 19.1% | 4.6%
COc1cc(OC)cc(-c2c(C#Cc3ccsc3)c3cc(-c4ccccc4OC)ccc3n2C)c1 | / | 8.7% | / | / | /
COc1ccc(Cc2nnc(NS(=O)(=O)c3ccc(Cl)cc3)s2)cc1OC | 4.7% | 43.7% | 10.6% | -13.2% | 2.7%
CN(C)N1C(N)=C(C#N)C(c2cccnc2)C2=C1CCCC2=O (stereo not given) | 13.1µM* | -19.7% | 8.0% | -16.5% | ?
COc1ccccc1N1CCN(C(c2cccs2)C(C)NC(=O)C(=O)N2CCOCC2)CC1 (stereo not given) | ? | -2.6% | -6.3% | 7.7% | 2.5%
CC(C)CCNC(=O)c1ccc2c(c1)NC(=O)C(CS(=O)(=O)Cc1ccc(F)cc1)N2 (stereo not given) | / | / | / | / | -19.9%
Cc1ccc2c(c1)c1c3n2CCN(CC(O)CNC(C)C)C3CCC1 (stereo not given) | 13.1µM* | -12.3% | 1.6% | ? | 42.2%
CCC(Sc1ccc2nnc(CCNS(=O)(=O)c3ccc(OC)cc3)n2n1)C(=O)OC (stereo not given) | 7.38µM* | 9.9% | / | 5.6% | -1.9%
O=C(CCSc1ccc(Br)cc1)c1ccc(O)cc1 | 4.9% | -3.2% | -95.3% | -2.8% | 2.51µM*
Cc1ccc(C(=O)NNC(=O)c2ccc(NC(=O)C(C)(C)C)cc2)cc1 | 14.7µM* | 0.0% | 17.3% | 5.9% | -16.5%
COc1ccc(C(CNC(=O)c2cccc(S(=O)(=O)N(C)c3ccccc3)c2)N2CCCC2)cc1 (stereo not given) | ? | -5.3% | / | ? | -17.2%
O=C(COC(=O)CC1Sc2ccccc2NC1=O)NCc1ccccc1 (stereo not given) | ? | 8.8% | / | 13.1µM* | 0.4%
CCC(CC)COC(=O)C(C#N)c1nc2ccccc2nc1N1CCN(CC)CC1 (stereo not given) | 46.4% | -4.4% | -5.4% | 10.4µM* | -4.1%
CCN(Cc1ccccc1)C(=O)C1CCN(S(=O)(=O)c2c(C)noc2/C=C/c2ccc(C)cc2)CC1 | / | / | / | / | -3.4%
CCc1nc2ccc(C(=O)NCCCN3CCCC3=O)cn2c1N(CCC(C)C)CCN(C)C | / | 20.7% | / | / | /
COC(=O)CCc1c(COC(C)=O)[nH]c(C(=O)OCc2ccccc2)c1C | ? | 10.1% | -1.7% | ? | 3.55µM*
CCN1CCN(CCCNC(=O)c2ccc(/C=C3/Oc4ccccc4N(Cc4cccc(C)c4)C3=O)cc2)CC1 | ? | 14.7% | 4.6% | ? | -6.9%
O=C(COC(=O)c1c2c(nc3ccccc13)CCCC2)Nc1ccc2c(c1)OCO2 | 10.4µM* | -9.8% | -46.5% | ? | 7.0%
O=C(CC1N=C2c3ccccc3N=C(SCc3ccccc3Cl)N2C1=O)NCc1cccs1 (stereo not given) | / | / | / | / | 9.0%
O=C(Nc1ccccc1)c1ccc(NCc2ccco2)c(S(=O)(=O)N2CCOCC2)c1 | 23.1% | 4.8% | ? | ? | 31.6µM*
CN=C1C=CC(=C(c2ccc(N(C)C)cc2)c2ccc(N(C)C)cc2)C=C1 | 1.07µM* | / | / | 0.213µM* | /
CSC(=NS(=O)(=O)c1ccc(N)cc1)NS(=O)(=O)c1cccs1 | / | 4.7% | / | / | /
